Among the data in PubChem BioAssay AID1063 (University of Pittsburgh Molecular Library Screening Center, 2008) are inhibition values, retold here.

The structures appear in SMILES notation. The campaign covered roughly 200,000 compounds. About 18,000 (9%) were called active. For the sample, actives were picked, then their nearest neighbours and some compounds at random. Values without a mark were called inactive. Cut-off read from the data, not from the text of the source: active = inhibition above about 50%; inactive = the rest.

The experiment in a line: antileishmanial activity against promastigotes – primary screen (AID 1063).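 Note: promastigotes grown with compound for 44 hours at 28 °C.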 The following applies: Leishmania major promastigotes, resazurin fluorescence viability; at 10 µM; stronger effect = higher value.
As to `Cc1cccc(C2=N/C(=C/c3cccs3)C(=O)O2)c1`, the inhibition was 1.4%.
On to `COc1ccc(-c2[nH]ncc2CN(C)Cc2cccnc2)c(F)c1`, for which the inhibition is 5.13%.
In the case of `Cc1ccc(/C=N/NC(=O)C(NC(=O)c2ccccc2)c2n[nH]c(=O)c3ccccc23)cc1` (stereo unspecified), the inhibition is -1.59%.
Take `CC(C)(C)NC(=O)NC(=O)COC(=O)C1(C)CC1(Cl)Cl` (stereo unspecified): the inhibition was 0.27%.
On to `N#Cc1cccc(Nc2c3c(nc4ccccc24)CCCC3)c1`, for which the inhibition is 86.9% (active).
On to `COC(=O)c1cc(Cl)c(NC(=O)c2ccco2)cc1OC`, for which the inhibition is 8.8%.
Consider `COc1ccc(C)cc1NC(=O)Nc1ccccc1SC`, for which the inhibition was 10.1%.
To `CCC(C)NCCOCCOc1ccc(Br)cc1C` (stereo unspecified) belongs 99% (active).
To `COc1ccc(NC(=O)COC(=O)c2ccncc2)c(OC)c1` belongs -3.38%; to `CCC(=O)Nc1c(S(=O)(=O)c2ccccc2)c2nc3ccccc3nc2n1Cc1ccccc1`, 32.2%; to `O=C(CSc1ccccc1F)NC1CCS(=O)(=O)C1` (stereo unspecified), 1.43%.
To `COc1cccc(CNC(=O)CCC2CCCN(C(=O)c3ccoc3C)C2)c1` (stereo unspecified) belongs -4.54%; to `COCCOC(=O)C1=C(C)NC(=O)NC1c1ccc(Cl)cc1` (stereo unspecified), -1.33%; to `COc1ccc(COC(=O)c2n[nH]c3ccccc23)cc1F`, 97.5% (active).
Take `O=C(NNC1=NCCC1)c1cccc(S(=O)(=O)N2CCCCC2)c1`: the inhibition was -5.29%.
Take `COc1ccccc1NC(=O)COc1ccc(C(=O)OCC(=O)N(C(C)C)C(C)C)cc1OC`: the inhibition was -1.06%.
Take `Cc1ccc(CNC(=O)c2cccnc2Cl)cc1`: the inhibition was 0.71%.
For the compound `COc1ccccc1OCCNC(=O)c1cc([N+](=O)[O-])cc([N+](=O)[O-])c1`, the inhibition is 93.5% (active).
Turning to `O=C(CCNS(=O)(=O)c1ccc(Br)s1)NCc1ccccc1Cl`, the inhibition was 15.3%.
The result for `OCC1(Cc2ccccc2)CCN(Cc2cc3ccccc3o2)CC1` reads 84.5% (active); that for `O=C(O)c1cccc(NC(=O)c2cc(-c3cccc(Cl)c3)nc3ccccc23)c1`, -4.68%.
With `Cc1nc(N2CCCCC2)sc1C=O`, the inhibition was 6.31%.
For the compound `Cc1c(Cl)cccc1NC(=O)CSc1ccc(-c2cccnc2)nn1`, the inhibition is 10.9%.
Regarding `Cc1cc(/C=N/NC(N)=O)c(C)n1C1CCCCC1`, the inhibition is 2.71%.
On to `CCC1CCCCN1S(=O)(=O)Cc1ccccc1Cl` (stereo unspecified), for which the inhibition is 3.99%.
The result for `CCCC(=O)Nc1nnc(-c2ccccc2)o1` reads -6.09%; that for `COc1cc(C)c(Cl)cc1S(=O)(=O)n1ccnc1`, 80.5% (active); that for `CN1CCN(CCNC(=O)Nc2ccc([N+](=O)[O-])cc2)CC1`, -0.61%.
For `COc1ccccc1-c1cc(C(=O)NCCCn2ccnc2)no1`, the inhibition is 6.26%.
Turning to `Cc1ccccc1NC(=O)c1ccc(COc2ccc3c(C)cc(=O)oc3c2)cc1`, the inhibition was -4.07%.
In the case of `Cc1ccc(/C=N\n2c(-c3ccccc3)n[nH]c2=S)s1`, the inhibition is 0.81%.
The result for `C=C(C)CNC(=S)N/N=C/c1ccccc1OCC(=O)O` reads -1.38%; that for `Cc1ccc(Nc2c(F)c(F)c(F)c(F)c2C(=O)O)c(C)c1`, -6.66%.
To `CC(C)CN1CCNC(=O)C1CC(=O)N(C)CC1CCOCC1` (stereo unspecified) belongs 9.06%; to `COc1cccc(C(O)Cc2nc3ccccc3n2C)c1OC` (stereo unspecified), 9.44%; to `Cc1cnc(NC(=O)CSc2nnc(-c3ccccc3)n2Cc2ccccc2)s1`, 12.5%.
The result for `COc1cccc(CNCCc2c[nH]c3ccccc23)c1OCc1ccccc1F` reads 101% (active); that for `N/C(=N\OC(=O)N1c2ccccc2Sc2ccccc21)c1ccc(Br)cc1`, 26%.
Turning to `CCOC(=O)c1sc(-c2cccc([N+](=O)[O-])c2)cc1N`, the inhibition was 4.06%.
Take `CSc1ncnc2sc(C)c(C)c12`: the inhibition is -8.93%.
As for `COc1ccc(/C=N/NC(=O)Nc2ccc3nsnc3c2)c(OC)c1`, the inhibition is -1.6%.
The result for `CCOC(=O)c1cccc(NC(=O)CN(c2ccc(C)cc2)S(=O)(=O)c2c(C)noc2C)c1` reads 22.7%; that for `COc1ccc(C(=O)NC2CCN(C(=S)NCCc3ccccc3)CC2)cc1`, -3.89%; that for `C=CCn1c(SCc2c(C(=O)OC)sc(N)c2C(=O)OC)nnc1-c1ccc(Cl)cc1`, 50.9% (active).
The result for `Cc1ccc(N2NC(=O)/C(=C/C=C/c3ccco3)C2=O)cc1C` reads 15.2%; that for `Cc1ccccc1C(=O)OC1OC(=O)C(Cl)=C1Nc1ccccc1` (stereo unspecified), 2.63%.
In the case of `Cc1ccc2[nH]c(=O)c(CC=C(Cl)Cl)c(C)c2c1`, the inhibition was 5.81%.
Consider `COc1ccc(CC2(CO)CCN(Cc3cnn(C)c3)CC2)cc1`, for which the inhibition was 91.4% (active).
The result for `O=C(O)CC/C(=N\NC(=O)c1ccc(F)cc1)c1ccc(Br)cc1` reads -8.88%; that for `CCOc1ccc(C(=O)Nc2cccc(-c3ccc4nncn4n3)c2)cc1`, -2.57%.
Turning to `CCN(CC(=O)NCc1cccs1)C(=O)c1ccccc1F`, the inhibition was 35%.
With `O=C(C1CCCN1S(=O)(=O)c1ccc(Br)cc1)N1CCOCC1` (stereo unspecified), the inhibition was 1.18%.
To `CN1C(=O)/C(=C/C=C2\SCCN2C)OC1=S` belongs 12.9%; to `O=C(Nc1ccccc1)N1CCN(C(=O)Nc2ccccc2)CC1`, -5.42%; to `O=C(CN1CCN(S(=O)(=O)c2ccc(F)cc2)CC1)Nc1ccccc1F`, 1.33%.
To `COc1cccc(C2c3[nH]c4ccccc4c3CCN2Cc2cccc(C)n2)c1` (stereo unspecified) belongs 82.2% (active).
The result for `CC(=O)n1cc([C@H]2C=C(C(=O)N3CCOCC3)O[C@@H](OCc3ccc(CO)cc3)C2)c2ccccc21` reads 0.43%.
With `CCc1nnc(NC(=O)CSc2nc(SC)ns2)s1`, the inhibition was -6.1%.
As to `O=C(NCC(=O)N(CC1CCCO1)C(C(=O)NC1CCCCC1)c1ccccc1)c1ccco1` (stereo unspecified), the inhibition is -4.69%.
To `COc1ccc(NC(=O)/C(C#N)=C\c2cc(OC)c(OCc3ccc(C(=O)O)cc3)cc2Br)cc1` belongs 4.82%; to `CCOC(=O)c1c(NC(=O)CCl)sc(C(=O)N(CC)CC)c1C`, 100% (active).
On to `Cc1cc(C)cc(C(=O)NC2C(=O)N3C(C(=O)O)=C(CSc4nnc(C)s4)CSC23)c1` (stereo unspecified), for which the inhibition is -0.22%.
To `Cc1c(NC(=O)CCC2CCCCC2)cc(C(=O)N2CCOCC2)cc1[N+](=O)[O-]` belongs -3.89%; to `CCn1c(CNC(=O)c2ccco2)nnc1SCC(=O)Nc1cccc(F)c1`, -1.95%.
`CCOC(=O)c1sc(C)c2c1NC(C)(c1cccc3ccccc13)NC2=O` (stereo unspecified): the inhibition was 97.3% (active).
With `Cc1ccc(CN2CCN(Cc3ccccc3-c3ccco3)CC2CCO)o1` (stereo unspecified), the inhibition was 3.16%.
Take `O=C1N/C(=N\N=C\c2ccco2)SC1Cc1ccc(F)cc1` (stereo unspecified): the inhibition was -16.9%.
The result for `CCOC(=O)c1c(-c2cccc(N)c2)cn2ccccc12` reads 0.87%.
The result for `COc1ccc(/C=C/C(=O)N2CCCC2)cc1OC` reads -1.79%; that for `O=S(=O)(c1ccc(OCC(O)CN2CCN(c3ccccc3Cl)CC2)cc1)N1CCOCC1` (stereo unspecified), 68.2% (active).
To `COc1ccccc1N1CCN(C(=O)CN(Cc2ccc(Cl)cc2)S(C)(=O)=O)CC1` belongs -0.49%.
Regarding `C/C(N)=C(/C#N)C(=O)COC(=O)c1cc(-c2cccc(Br)c2)nc2ccccc12`, the inhibition is 59.9% (active).
For `O=C(CSc1nnc(-c2ccc([N+](=O)[O-])cc2)o1)Nc1ccccn1`, the inhibition is 6.18%.
Regarding `CC(Oc1cccc(NC(=O)c2cccs2)c1)C(=O)c1ccccc1` (stereo unspecified), the inhibition is 16.5%.
As to `O=C(Nc1ccccc1)/C(=C/c1ccc([N+](=O)[O-])cc1)NC(=O)c1ccccc1`, the inhibition is -0.93%.
The result for `CN(Cc1cccc2ncccc12)C(=O)CC1C(=O)NCCN1Cc1ccc(F)cc1` (stereo unspecified) reads -8.65%.
The result for `O=C(NCCc1ccc(F)cc1)c1n[nH]c2ccccc12` reads 3.08%; that for `COc1cc(/C=N/NC(=S)Nc2cccnc2)cc(OC)c1O`, -1.76%.
For the compound `COc1ccc(C2CC(c3ccc(C)cc3)Nc3nc(N)nn32)cc1` (stereo unspecified), the inhibition is 3.08%.
As to `O=C(C1CC1)N1N=C2CCCCC2C1(O)C(F)(F)F` (stereo unspecified), the inhibition was -9.92%.
To `COC(=O)C1=C(C(=O)OC)C(c2cc([N+](=O)[O-])ccc2O)c2sc(=O)[nH]c2S1` (stereo unspecified) belongs -11.4%; to `Cn1c(N)c(C(=O)COC(=O)c2ccccc2NCc2ccco2)c(=O)n(C)c1=O`, -3.53%; to `OCCN(Cc1ccccc1)Cc1ccc(Cl)cc1`, 78.8% (active).
For `Cc1cc(C)cc(NC(=S)NCc2ccc(F)cc2)c1`, the inhibition is 16.7%.
To `O=C(NNS(=O)(=O)c1ccc(Cl)cc1)C1CCN(Cc2ccccc2)CC1` belongs 95.9% (active); to `COc1ccc(NC(=O)Nc2ccc3nc(C)c(C)nc3c2)cc1`, 6.7%.
The result for `O=C(CS(=O)(=O)c1ccccc1)Nc1ccc(S(=O)(=O)Nc2ccccn2)cc1` reads -6.61%.
The result for `CC(C)(C)NC(=O)c1ccc(Cn2cc(C(F)(F)F)ccc2=O)cc1` reads -0.17%; that for `CCOc1ccccc1Nc1nnc(SCC(=O)Nc2cc(C)on2)s1`, 4.84%; that for `Cc1ccc(-n2ncc3c(=O)n(-c4ccc(C)c(C)c4)c(-c4ccco4)nc32)cc1`, 51.5% (active).
Consider `CSC1=N/C(=C\c2ccc3c(c2)OCO3)C(=O)S1`, for which the inhibition was 17.7%.
The result for `COc1cc(OC)cc(-c2nc3nc(C)c(CCC(=O)NCc4ccco4)c(C)n3n2)c1` reads 2%.
To `Cc1cc(C)n(CC(=O)Nc2ccc([N+](=O)[O-])cc2)n1` belongs -2.52%; to `CCc1ccc2c(c1)C(c1ccc([N+](=O)[O-])cc1)=NNC(c1ccccc1)=N2`, 60.2% (active); to `Cc1cc(C)nc(/N=C2\NC(=O)CC(C(=O)O)N2c2ccc(Cl)cc2Cl)n1` (stereo unspecified), -2.66%.
For the compound `COc1ccc(N2C(=O)CC(Sc3n[nH]c(-c4ccc(C)cc4)n3)C2=O)cc1` (stereo unspecified), the inhibition is -3.19%.
